Shown are actives, neighbours in structure and some others; about 17% of the full set was active somewhere.
HepG2 tox: kills HepG2 cells in TGF-b inhibitor counter-screen; HepG2 CAGA-GFP viability, ATP luminescence, 18 h; Potency, µM (top dose mostly 46.1 µM), usual class: cytotoxic; hit rate 0.76% among 410,000; AID 588856
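CellTiter-Glo luminescence gave cytotoxicity after 18 hours at 37 degrees C. The cells were HepG2 CAGA-GFP in 1% FBS DMEM, stimulated with 500 pg/mL TGF-beta after compound addition. %Activity was normalised to no-cell wells (complete cell-killing) and DMSO (no toxicity), and curves were fitted and classified.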
DT40 TDP1 CPT: DT40-hTDP1 cell growth loss with CPT; hit rate 12% among 420,000; chicken DT40 Tdp1-/-;hTDP1 cells + 20 nM CPT, ATP luminescence, 48 h; Potency, µM (top dose mostly 46.2 µM), actives largely listed as inhibitors; further: nearly all actives have a fitted effect of over 55% in size
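Chicken DT40 Tdp1-/- cells stably complemented with human TDP1 were seeded at 400 cells/well in medium containing 20 nM camptothecin, exposed to pin-transferred compounds, and grown at 37 °C for at least 48 hr. Viability was read as ATP luminescence.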
DT40 TDP1 no CPT: qHTS for Inhibitors of human tyrosyl-DNA phosphodiesterase 1 (TDP1): qHTS in cells in absence of CPT. DT40 Tdp1-/- hTDP1 cells, no CPT, ATP luminescence, 48 h. Potency, µM (titrated, usually from 46.2 µM), usual class: inhibitors. hit rate 15% among 420,000; further: nearly all actives have a fitted effect of over 55% in size
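Luminescent ATP content (CellTiter-Glo) served as the growth readout. Knockout chicken DT40 cells expressing human TDP1 were exposed to compounds without camptothecin for a minimum 48 hr at 37 °C.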
TGFb SMAD3 inh: blocks TGF-b signaling | HepG2 CAGA-GFP TGF-b/SMAD3 reporter, GFP fluorescence, 18 h; TGF-beta stimulated, 500 pg/mL final | Potency, µM (titrated, usually from 46.1 µM), usual class: inhibitors | hit rate 1.2% among 410,000 | AID 588855; further: nearly all actives have a fitted effect of over 65% in size
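Per well, imaged GFP fluorescence of HEPG2 CAGA-GFP cells gives the signal; cells get compound, then TGF-beta (500 pg/mL final), 18 h at 37 degrees C; %Activity versus -TGF-beta and +DMSO controls.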
HT1080NT lethal: kills 2HG-producing HT-1080-NT fibrosarcoma cells | Potency, µM (highest dose often 46.1 µM), hits mostly cytotoxic | hit rate 1.6% among 360,000 | AID 686970 | HT-1080-NT fibrosarcoma viability, CellTiter-Glo ATP luminescence, 48 h;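 further: NT is the 2HG producing partner of a matched IDH1 knockdown line; nearly all actives have a fitted effect of over 55% in size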
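Viability of the 2HG-overproducing fibrosarcoma line after 48 hours of compound exposure at 37 degrees C was determined by luminescence with CellTiter-Glo, and concentration-effect curves were then fitted and categorized.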
HT1080 IDH1KD tx: kills HT-1080 cells with IDH1 knockdown. HT-1080 IDH1 knockdown viability, ATP luminescence, 48 h. Potency, µM (series often up to 46.1 µM), actives largely listed as cytotoxic. hit rate 2% among 360,000. AID 686971
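CellTiter-Glo luminescence after 48 h compound exposure at 37 degrees C of IDH1-knockdown HT-1080 cells in 5% FBS RPMI. %Activity scaled between DMSO wells and cell-free media wells, with curves fitted and assigned curve classes.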
Each line names hits and unclear results; the compound was inactive in the other large screens. The call rests on the fitted dose curve; in most records, active means well fitted curve in the direction sought with a large enough effect; inconclusive means small, poorly fitted or top-dose-only effect, or another doubt; inactive means no such curve, though single readings can be large; an effect the other way counts as inactive or inconclusive.

COc1ccc(N(C(=O)c2snc(C(N)=O)c2N)C(C(=O)NC2CCCCC2)c2ccc(F)cc2)c(OC)c1 (stereo not drawn)	DT40 TDP1 CPT 2.91µM, DT40 TDP1 no CPT inconclusive
CCCCCc1c(C)[nH]c2nc3ccccc3n2c1=O	none
O=C(Nc1ccccc1)N1CCC2(CCNCC2)CC1	none (no result: HepG2 tox, TGFb SMAD3 inh, HT1080NT lethal, HT1080 IDH1KD tx)
CCCCC1(Br)C(=O)N(c2ccccc2)N(c2ccccc2)C1=O	DT40 TDP1 CPT inconclusive, DT40 TDP1 no CPT 16.4µM
O=C(NCc1cccc(C(F)(F)F)c1)c1ccc2nc([C@@H]3O[C@H](CO)[C@@H](O)[C@H]3O)[nH]c2c1	none
Oc1ccc(Nc2nc(NCC3CCCO3)c3ccccc3n2)cc1 (stereo not drawn)	DT40 TDP1 CPT 23µM, DT40 TDP1 no CPT 16µM, HT1080NT lethal 21µM, HT1080 IDH1KD tx inconclusive
CCC(C)NC(=O)CSc1nnc(-c2cc(-c3cccs3)nc3ccccc23)o1 (stereo not drawn)	DT40 TDP1 CPT inconclusive, DT40 TDP1 no CPT 18µM
COC(=O)C1CCN(C(=O)COc2ccc(S(=O)(=O)N3CCOCC3)cc2Cl)CC1	none
COc1ccc(N2CCN(Cc3cc(=O)oc4cc(C)c(Cl)c(C)c34)CC2)cc1	DT40 TDP1 CPT 14.6µM, DT40 TDP1 no CPT 9.2µM
COc1cccc(CN(C)C(=O)c2ccc(NC(=O)CC3SC(N4CCCCC4)=NC3=O)cc2)c1OC (stereo not drawn)	none
Clc1cc(NCc2cccs2)ccc1N1CCOCC1	none
COc1ccc(F)cc1C1=CC(=O)C[C@H](c2ccc3c(c2)OCO3)C1	DT40 TDP1 CPT 9.2µM, DT40 TDP1 no CPT 13µM, HT1080NT lethal inconclusive, HT1080 IDH1KD tx inconclusive
COc1ccc(C)cc1N(C(=O)c1ccco1)C(C(=O)NC1CCCC1)c1cc(OC)c(OC)c(OC)c1 (stereo not drawn)	DT40 TDP1 no CPT inconclusive
CCCn1c(SCC(=O)N2N=C3/C(=C/c4ccc(OC)cc4)CCCC3C2c2ccc(OC)cc2)n[nH]c1=O (stereo not drawn)	DT40 TDP1 CPT inconclusive, DT40 TDP1 no CPT inconclusive, TGFb SMAD3 inh 12.6µM, HT1080NT lethal 7.31µM, HT1080 IDH1KD tx 11.6µM
CC(C)CN(CC(C)C)c1nc(N)c(C#N)c(CC#N)c1C#N	DT40 TDP1 CPT inconclusive, DT40 TDP1 no CPT inconclusive
O=C(c1ccncc1)N1CCC2(CCCN(Cc3ccncc3)C2)CC1	none (no result: HepG2 tox, TGFb SMAD3 inh, HT1080NT lethal, HT1080 IDH1KD tx)
Cc1ccc2c(c1)COc1c3ccc(C(=O)N4CCCCC4)cc3nn1-2	DT40 TDP1 CPT 21µM, DT40 TDP1 no CPT 26µM, TGFb SMAD3 inh inconclusive
O=C(CN1C(=O)c2cccc3cccc1c23)Nc1cccnc1	DT40 TDP1 no CPT inconclusive
CCc1ccc(/C=N/NC(=O)c2cc(-c3cccc([N+](=O)[O-])c3)n[nH]2)cc1	DT40 TDP1 CPT 3.7µM, DT40 TDP1 no CPT 2.9µM, TGFb SMAD3 inh inconclusive, HT1080NT lethal 7.3µM, HT1080 IDH1KD tx 6.5µM
CN(C)c1ncc2nc(-c3ccc(Cl)cc3)c(=O)n(C[C@H]3CCCO3)c2n1	none (no result: HepG2 tox, TGFb SMAD3 inh, HT1080NT lethal, HT1080 IDH1KD tx)
Cc1ccc(SCc2ccc(C(=O)N3CCCCC3)cc2)cc1	DT40 TDP1 no CPT inconclusive
Cc1ccccc1CN1C[C@@H]2C[C@@H](c3cn[nH]c3-c3ccc(F)cc3)N3CCC[C@@]23C1=O	DT40 TDP1 CPT 18µM, DT40 TDP1 no CPT 21µM, TGFb SMAD3 inh inconclusive, HT1080NT lethal inconclusive
CNC(=S)N/N=C1\CC(c2ccccc2)Oc2ccccc21 (stereo not drawn)	DT40 TDP1 CPT 5.2µM, DT40 TDP1 no CPT 2.6µM
COc1ccc(C2CC(c3ccccc3C(F)(F)F)=NN2c2ccc(S(N)(=O)=O)cc2)cc1 (stereo not drawn)	DT40 TDP1 CPT inconclusive, DT40 TDP1 no CPT inconclusive, TGFb SMAD3 inh inconclusive, HT1080NT lethal inconclusive, HT1080 IDH1KD tx inconclusive
CN(C(=O)c1cccc(NC(=O)Cc2ccc(NC(=O)C3CCCN(C(=O)C4CCCCC4)C3)cc2)c1)C1CCCC1 (stereo not drawn)	DT40 TDP1 CPT inconclusive, DT40 TDP1 no CPT inconclusive, TGFb SMAD3 inh inconclusive
O=C(NCC(c1cccnc1)N1CCN(c2ccc(F)cc2)CC1)C1CCCCC1 (stereo not drawn)	DT40 TDP1 CPT inconclusive, DT40 TDP1 no CPT inconclusive
